Laboratory results: ChEMBL document CHEMBL3988442, “University of Dundee, Small-Polar-MMV Screening Library” (2021)
Out of some 48,000 compounds screened, about 13,000 (27%) showed an effect of 50% or more. The list shows a part of the results.

The molecules below were run on Wolbachia pipientis (assay: Anti-Wolbachia Cell-Based Screen). Conditions: 5 µM.
Type: functional
Design: scale not given: in the data most compounds retested in dose-response had high values

Row | SMILES | Percent Effect [%]
1 | Cc1ccc(CN2CCOCC3(C2)CN(c2ccc(C)s2)C(=O)CO3)o1.O=C(O)C(F)(F)F (stereo unspecified) | 3.651
2 | COc1cccc(S(=O)(=O)CCN2CCN(CCO)CC2)c1 | 9.306
3 | CCCN(CCC)Cc1nnsc1Cl | -13.3
4 | COc1ccc(F)c(F)c1C(=O)N1C[C@@H](CN(C)CCO)[C@@H](CO)C1 | -3.681
5 | Cc1nc(C)n(C2CCCN(C(=O)CCOc3cccc(F)c3)C2)n1 (stereo unspecified) | 103.4
6 | CCc1ccc(O)c(C(=O)NC2CCN(S(=O)(=O)CC)CC2)c1 | -4.06
7 | Cc1nc(NC(=O)N2CCCC(C(F)(F)F)C2)nn1C (stereo unspecified) | -33.51
8 | COC(=O)C1CCN(C(=O)Nc2cc(-n3cccc3)ccc2F)CC1 | -12.66
9 | NC(=O)CCC1CCCN(c2ccnc3cc(F)ccc23)C1 (stereo unspecified) | 94.8
10 | COc1cc(C2(C(=O)N3CCN(CC(C)O)CC3)CC2)ccc1C (stereo unspecified) | 6.894
11 | CCc1nccn1CCC(=O)N1CC[C@@H](c2sccc2C)[C@H](O)C1 | -1.934
12 | CCOC(=O)c1ccc(Nc2ccc(OC)c(N3CCCC3=O)c2)nc1 | -0.2575
13 | COc1cccc2c1OCC(C(=O)NCc1c(C)noc1C)C2 (stereo unspecified) | -13.16
14 | Cc1ccc(C(=O)N2CCc3nc4c(C)csc4c(=O)n3CC2)cn1 | 130.6
15 | CCCN1CCC(CC(=O)N2CC(C)(C)[C@@](C)(O)C2)CC1 | 2.3
16 | Cc1ccc(C)c(C(O)Cn2cc(Cl)c(=O)[nH]c2=O)c1 (stereo unspecified) | 3.012
17 | Cc1ccc2nc(N3CCN(CC(=O)NC(C)C)CC3)cc(C)c2c1 | 5.586
18 | CN(Cc1ccsc1)C(=O)Nc1cccnc1N1CCCC1 | 3.447
19 | N#Cc1ccccc1CN1C[C@@H]2CC[C@H](C1)N(CC1CC1)C2=O | -10.09
20 | COc1nc2c(cc1C(=O)N(C)Cc1noc3c1CCCC3)CCC2 | -4.32
21 | COc1cccc(C(=O)N2CC[C@@H]3[C@H](CC2)N(C)CCS3(=O)=O)c1.O=C(O)C(F)(F)F | -1.721
22 | Cc1nc(C)n(CC2CCCN(CC(=O)N3CCCC3)C2)n1 (stereo unspecified) | 118.1
23 | CCc1csc(C2CCCN(C(=O)c3ccco3)C2)n1 (stereo unspecified) | 94.24
24 | CC1CCN(S(=O)(=O)c2cccn(CC(=O)NC(C)(C)C)c2=O)CC1 | -3.132

Row | SMILES | Percent Effect [%]
25 | CCCc1nnc(N(C)CC2CCCN(CC)C2)o1 (stereo unspecified) | -14.65
26 | CCN1CC(C(=O)N2CCN(CCn3cccc3)CC2)CC1=O (stereo unspecified) | -5.842
27 | Cc1ccccc1Oc1ncccc1CNS(=O)(=O)N(C)C | -17.53
28 | Cc1nsc(N2CCN(Cc3cccc(F)c3)CC2)n1 | -33.99
29 | Cc1ccoc1C(=O)NCCOc1ncc(Cl)cc1Cl | -11.16
30 | CSc1ccc(CN2C[C@@H]3CC[C@@](O)(c4ccc(C)cn4)[C@@H]3C2)cc1 | 135.2
31 | N#Cc1ccc(C(=O)N2CCC(Oc3ccc(C#N)cn3)CC2)cc1 | -11.6
32 | CC(=O)N1CCN(C(=O)NCc2ccccc2Cn2ccnc2)CC1 | -14.94
33 | O=C(c1ccc(NCc2ccco2)nc1)N1CCc2ccccc21 | 16.32
34 | COc1ncccc1C1CC(=O)NCc2nc3sccn3c21 (stereo unspecified) | -19.07
35 | NCC1CCN(C2CCN(c3ccc(-c4ccco4)cc3)CC2)C1 (stereo unspecified) | -12.7
36 | Cn1ncc(C(=O)O)c1C(=O)Nc1nc2ccccc2s1 | 107.6
37 | CS(=O)(=O)N1CCOCC2(CN(Cc3ccco3)CCO2)C1.O=C(O)C(F)(F)F (stereo unspecified) | -8.773
38 | O=C(O)C(F)(F)F.O=C([C@@H]1CN(Cc2nccs2)C[C@H]2OCC[C@H]21)N1CCOCC1 | -26.11
39 | CCN1CCN(C)C(=O)C12CCN(Cc1csc(C)n1)CC2.O=C(O)C(F)(F)F | 113.1
40 | Cc1nc(NCc2ccc(F)cc2)cc(C2CCCN2)n1.Cl (stereo unspecified) | 123.2
41 | COCc1nc2ncc3c(=O)n(-c4ccccc4OC)ccc3n2n1 | 126.9
42 | Cc1cccc(C(C)(C)CNC(=O)CCSc2nnnn2C)c1 | -0.1425
43 | O=C(OC1CCC1)c1ncccc1OCC(F)(F)F | -10.44
44 | CC(C)Cc1cc(NC(=O)c2ccccc2)n(C)n1 | 80.95
45 | CC(C)c1noc(CN2CCN(C(=O)c3cccnc3O)CC2)n1 | 109.3
46 | COc1c(CNCc2ccc(CS(C)(=O)=O)cc2)c(C)nn1C | 148.4
47 | CCOc1ccc(CC(CNC(=O)c2ccc(C)o2)C(N)=O)cc1 (stereo unspecified) | -14.58
48 | CC(=O)N1CCn2c(COCc3csc(C)n3)cnc2C1C (stereo unspecified) | 17.55

Row | SMILES | Percent Effect [%]
49 | COc1ccc(-n2c(COC(C)C)n[nH]c2=O)cc1 | 8.862
50 | CCS(=O)(=O)N1C[C@H]2CN(Cc3cccnc3)C(=O)[C@H]2C1.O=C(O)C(F)(F)F | -7.035
51 | CCOc1cc(NC(=O)N(C)Cc2ncnn2C)ccc1C | -12.81
52 | Cn1cnnc1CNC(=O)Nc1cc(C(F)(F)F)c[nH]c1=O | -11.16
53 | CC(C)(CNC(=O)C1CCCN(C(N)=O)C1)c1cccc(Cl)c1 (stereo unspecified) | -3.245
54 | Cc1cc(C)n(CC(C)CNC(=O)NCc2ccco2)n1 (stereo unspecified) | 7.726
55 | Cn1c2c(c(=O)n1C)CN(C(=O)c1ccncc1F)CCC2 | 104.3
56 | Cc1cc(CN2CCc3nc(C)n(C)c(=O)c3CC2)[nH]n1 | -18.21
57 | CCCN(C)c1ncc2c(n1)N(C)CCN(CC1CC1)C2=O | 98.31
58 | COc1c(C2CCCN2C(=O)c2scnc2C)c(C)nn1C (stereo unspecified) | 97.95
59 | CC(C)NC(=O)C(C)S(=O)(=O)c1cc2c(cc1Cl)OCCO2 (stereo unspecified) | -0.523
60 | Cc1cnc(CNc2ncc(C)c(-c3cnn(C)c3)n2)cn1 | 99.76
61 | CCN(CC(=O)NC)S(=O)(=O)N1CCCCCC1 | -4.569
62 | CCCOC1CCCN(c2nc(CC)nc3c2cnn3C)C1 (stereo unspecified) | 107.1
63 | Cc1cnn(CC2CCCN2Cc2cc(=O)n3c(C)csc3n2)c1 (stereo unspecified) | 1.323
64 | Cc1ccc(-c2cccc(N3CCC(NC4CCOCC4)CC3)c2)cc1 | 106.4
65 | CCC(O)Cn1nc(CCSC)nc1-c1ccc2[nH]ccc2c1 (stereo unspecified) | 4.032
66 | OCC1CCCCN1c1ccc(-c2nc(-c3ccccc3F)no2)cn1 (stereo unspecified) | 1.745
67 | Cc1nc(CNC(=O)NC2CCN(c3ncccc3Cl)C2)no1 (stereo unspecified) | -5.791
68 | Cc1nc(C(=O)NC2CCN(CCOc3ccc(Br)cc3)CC2)cs1 | 6.734
69 | Cc1cc(NC(=O)CN2CCc3cnc(C)nc3C2)on1 | -3.742
70 | O=C(O)C(F)(F)F.O=C1CC(c2ccncc2)C2(CCN(C(=O)NC3CC3)CC2)N1 (stereo unspecified) | -11.64
71 | CCCC1CCCN(C(=O)Nc2ccnc(C(=O)N(C)C)c2)CC1 (stereo unspecified) | -1.886
72 | CN(C)c1ncc(-c2cc(C(=O)NCCO)n(CC3CC3)c2)cn1.O=C(O)C(F)(F)F | 116.5

Row | SMILES | Percent Effect [%]
73 | CCc1nc(N)nc(NCCC(=O)N2CCCC2)c1C | 9.291
74 | CCCc1n[nH]c(C2CN(C(=O)c3cccc4cn[nH]c34)CCO2)n1 (stereo unspecified) | 108.2
75 | CCN(CC)S(=O)(=O)N1C[C@@H](O)[C@H](Oc2cccc(F)c2)C1 | 71.42
76 | Cc1ncsc1-c1nnc(C2CCN(CC3CCCCC3)CC2)o1 | -4.118
77 | Cc1nc2c(c(=O)n1C)CCN(Cc1cc3ccccc3[nH]1)CC2 | -25.51
78 | CN1CCOC(CNCc2coc(-c3ccccc3)n2)C1 (stereo unspecified) | -3.46
79 | Cc1nnc(N2CCC(CNC(=O)OC(C)(C)C)CC2)c(C#N)c1C | -3.272
80 | Cn1cc2c(n1)C(CNC(=O)Cc1ccsc1)OCC2 (stereo unspecified) | 6.682
81 | Cc1ncc2c(n1)CCN(Cc1nc3ccccc3o1)C2 | 7.952
82 | CSCc1cc(F)ccc1CNCc1ncc[nH]1 | 108.7
83 | CCc1[nH]ncc1C(=O)N1CCCC(n2nc(C)nc2C)C1 (stereo unspecified) | -3.385
84 | CC(C)c1nc2cc(NC(=O)Cn3ccccc3=O)ccc2o1 | 6.336
85 | COc1nn(C)c2c1CCCN(C(=O)c1cnccn1)C2 | 102.6
86 | Cc1csc2c(C3CCN(CCCOc4ccccc4)CC3)nc(C)n12 | 96.85
87 | Cc1noc(C)c1C(=O)NCC1CCCCN1Cc1ccccc1 (stereo unspecified) | 1.84
88 | Cc1ncc2c(n1)CN(CCOCC(F)(F)F)CC2 | -8.792
89 | CCCc1nnc(N2CCN(c3cccc(OC)c3)C(=O)C2)o1 | 11.57
90 | Cc1cc(O)nc(C2CCCN(CCO)C2)n1 (stereo unspecified) | 175.9
91 | CN(Cc1ccco1)Cc1cnc2n1CCN(c1ncccn1)CC2.O=C(O)C(F)(F)F | 6.885
92 | CCn1cnnc1CNC(=O)N1CCN(c2ccccc2OC)CC1 | 95.25
93 | COCC(=O)N1CCC(c2nc3ccc(-c4ccncc4)cn3n2)CC1.O=C(O)C(F)(F)F | 3.081
94 | OC1(CN2CCCC2)CCCN(Cc2ccc(F)cc2Cl)C1 (stereo unspecified) | -5.76
95 | CN(Cc1cc2c(cc1OC(F)F)OCO2)Cc1nccn1C | -0.8901
96 | Cc1nc(CN2CCC(CNC(=O)Nc3ccccn3)CC2)oc1C | 15.98
